Growth data for 25 molecules are collected here from PubChem BioAssay (NCI).

“And” between values parts separate entries of the source, which are not always exact repeats. Equal entries are not always repeated. Compounds without any hit were thinned out: in the full panel of roughly 83,000, 20% have a hit.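 Activity criterion: percent growth below 10, measured after cells in 96-well plates were exposed to a single compound concentration for 48 hours.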 A number with no mark means an inactive call. The source made the active and inactive calls.

For this experiment, the system named is HL-60(TB) leukemia. Briefly: NCI-60 one-dose screen, 48 h (100 = growth as untreated, 0 = no growth, -100 = all killed). The conditions noted are these: 10 µM unless noted.
Consider `Cc1[nH]nc2c(=S)[nH]c(=O)[nH]c12`, for which the growth is 89.2%.
Consider `CC(=O)N1N=C(c2ccc(Nc3nc(Nc4ccc(Cl)cc4)nc(Nc4ccc(Cl)cc4)n3)cc2)CC1c1ccco1` (stereo not given), for which the growth was 93.6%.
The value for `COc1cccc(OC(=O)c2ccccc2)c1OC(=O)c1ccccc1` was 69.6%; that for `Cn1c(=O)c2[nH]c(N/N=C/c3ccccc3Br)nc2n(C)c1=O` was 106%.
On to `CN1CNC(=O)NC1`, for which the growth was 85.5% and 102%.
The value for `CN(C)Cc1ccccn1` was 108%.
The value for `CCN(CC)CCOc1cccc2c1C(=O)c1cccc(OCCN(CC)CC)c1C2=O` was 19.7%.
For `CCCCCCCCCCCCCCCC(=O)N1CCN(C)CC1` the value was 47.3%; for `COc1ccc(C2c3cccn3-c3ccccc3N2C(C)=O)cc1` (stereo not given), -49.9% (active).
In the case of `O=C1c2ccc3c4c5ccc(c24)C(=O)N1CCCOCCCCOCCCNCc1ccc(cc1)CNCCCOCCCCOCCCN(C3=O)C5=O`, the growth was -61.1% (active).
Regarding `COc1cc(C(=O)NC(=S)NCc2ccncc2)cc(OC)c1OC`, the growth is 89.7%.
For `Cn1c(/C=C(\C#N)c2ccccc2)nc2c(N3CCOCC3)nc(Cl)nc21` the value was -33% (active).
Take `N#C/C(=C\c1ccc([N+](=O)[O-])s1)c1nc2cc(Cl)ccc2s1`: the growth was 44.8%.
Consider `CCOC(=O)N1CCN(CCCCOc2ccc(C(C)(C)CC)cc2)CC1`, for which the growth was 79.1%.
The value for `COC(=O)CCC(=O)C(=O)OC` was -21% [10 mM] (active); that for `N#CSCC(=O)c1ccc(Cl)cc1` was 73.4%.
For `Cc1cc(N(CCCNc2ccnc3cc(Cl)ccc23)Cc2cccs2)nc(Cl)n1` the value was -3.12% (active); for `COc1ccc2cc(-c3ccc(NC(C)=O)c(=O)o3)ccc2c1`, 95.1%.
As to `CC[N+](CC)=c1cc2oc3cc(N(C)C)ccc3nc-2cc1C`, the growth was -8.38% (active).
Turning to `CC1(C)CC(=O)c2cc3c(N)c(C(=O)Nc4ccc(Cl)cc4)sc3nc2C1`, the growth was 107%.
For `CCN(CC)CC(O)CNc1c2ccc([N+](=O)[O-])cc2nc2cc(OC)c(OC)cc12` (stereo not given) the value was -17.5% (active).
The value for `CN1CCN(CCCOc2cccc3nc(Nc4ccc(Cl)c(C(F)(F)F)c4)ccc23)CC1` was 82.3%.
`Cn1cc(-c2nonc2-c2c[nH]c3ccc(Br)cc23)c2cc(Br)ccc21`: the growth is 54%.
For `CCCCOc1ccc(Nc2cc(Cl)ccc2C(=O)O)cn1` the value was 87.2% and 103%; for `COC(=O)c1ccc2c(c1)nc(-c1cc3ccccc3[nH]c1=O)n2-c1cc(C(C)(C)C)[nH]n1`, -16.9% (active).
